Sampled rows, rich in hits. Any-hit rate of the full collection: about 3.6%.
Abeta rescue – A-beta toxicity reversal in yeast; yeast expressing A-beta42, growth rescue, OD600, 48 h; response scale: 0% DMSO, 100% iron-clioquinol control; Potency, µM (titrated, usually from 46.1 µM), actives largely listed as activators; hit rate 0.063% among 410,000; AID 1347071; further: nearly all actives have a fitted effect of over 55% in size
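Yeast growth medium received pinned compounds, then yeast cells expressing toxic A-beta were added; plates incubated at 30 C for 48 hr. Growth read as absorbance at 600 nm, normalized to DMSO and equimolar FeCl3 plus clioquinol controls.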
TDP-43 yeast inh – inhibitors of TDP-43 toxicity in yeast; TDP-43 expressing yeast growth rescue, BacTiter-Glo, 24 h; Potency, µM (doses to about 46.1 µM), for inactives: at the highest dose growth rescue (activation), hits mostly activators; hit rate 1.8% among 410,000; further: % of control where 0% means no effect; nearly all actives have a fitted effect of over 50% in size
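In this qHTS, compounds that restore growth of yeast expressing TDP-43 appear as activators. Cells (OD600=0.02, galactose medium, raffinose-pregrown) are incubated with compound 24 hr at 30 deg C and growth is quantified by BacTiter-Glo.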
ClpP mod – qHTS Assay for Activators of ClpP; ATP-dependent Clp protease proteolytic subunit (Bacillus subtilis (strain 168)), P80244; purified B. subtilis ClpP, FRET peptide cleavage, 20 min; Potency, µM (titrated, usually from 57.5 µM), inactives show at the highest dose activity change, negative = active; hit rate 1.9% among 340,000; AID 651965, 2013; active means well fitted falling curve with a large enough effect; inconclusive means small, poorly fitted or top-dose-only effect; inactive means no such curve, though single readings can be large or run the other way; further: the source files actives as falling curves though it sought activators and does not explain the sign; nearly all actives have a fitted effect of over 65% in size
Target sequence (P80244 whole entry, looked up): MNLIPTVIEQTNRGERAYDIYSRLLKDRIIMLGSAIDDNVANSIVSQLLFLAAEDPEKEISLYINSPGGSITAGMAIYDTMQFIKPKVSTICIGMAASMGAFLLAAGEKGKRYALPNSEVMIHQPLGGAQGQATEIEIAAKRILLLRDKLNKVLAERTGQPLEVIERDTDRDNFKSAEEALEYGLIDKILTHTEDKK
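FRET quenching reversal measured ClpP activation: 10 microg/mL B. subtilis ClpP at pH 8 with the FRET-FV decapeptide, read at 430 nm after 320 nm excitation. The 20-min minus 0-min signal was scaled between DMSO/no-enzyme wells and ADEP (5.8 microM final).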
aSyn rescue – alpha-synuclein toxicity inhibition in yeast. hit rate 0.14% among 370,000. AID 652106. Yeast expressing alpha-synuclein, growth rescue, BacTiter-Glo, 24 h. Potency, µM (doses to about 46.1 µM), for the others: at the highest dose growth rescue (activation), actives largely listed as activators; further: % of control where 0% means no effect; nearly all actives have a fitted effect of over 65% in size
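Screening used galactose-induced yeast with toxic alpha-synuclein levels, exposed to compound for 24 hr at 30 deg C. Cell growth, read with BacTiter-Glo luminescence, gave the measured signal.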
FUS suppressor – FUS proteinopathy suppression in yeast; S. cerevisiae FUS-expressing, growth rescue, OD600, 24 h; Potency, µM (highest dose often 76.6 µM), most hits filed as activators; hit rate 0.24% among 390,000;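 further: plate controls were DMSO vehicle for no effect and reference control for full effect; nearly all actives have a fitted effect of over 55% in size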
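Steps: raffinose overnight preculture; dilution to OD 0.005 in 2% galactose minimal medium; compound addition (concentration series); 24hr at 30C, 99% humidity; absorbance read at 600 nm.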
MmCpn inh – M. maripaludis TRiC chaperonin inhibition; purified Mm-Cpn ATPase, ADP Transcreener TR-FRET; AID 504842; Potency, µM (highest dose often 76.9 µM), inactives show top-dose activity, negative = inhibition, most hits filed as inhibitors; hit rate 0.031% among 330,000; further: on the % scale 0 is the no-effect control and ±100 the full control effect; nearly all actives have a fitted effect of over 80% in size
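Reaction buffer contained 30 mM Tris pH 7.4, 100 mM KCl, 5 mM MgCl2 and 1 mM DTT. Mm-CPN (25 nM final) hydrolysed 10 uM ATP over 30 min at 37°C; ADP was read by HTRF.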
* = called active by the depositor; i = inactive; u = inconclusive; x = no result given; ! = not confirmed by another sample; [ ] = another dose, or the depositor's remark. Unless noted, the call rests on the fitted dose curve; in most records, active means well fitted curve in the direction sought with a large enough effect; inconclusive means small, poorly fitted or top-dose-only effect, or another doubt; inactive means no such curve, though single readings can be large; an effect the other way counts as inactive or inconclusive. Potency means the concentration at half of the fitted maximal effect.

SMILES	Abeta rescue	TDP-43 yeast inh	ClpP mod	aSyn rescue	FUS suppressor	MmCpn inh
CN(C)CCNc1nc(-c2ccco2)c2c(c1C#N)CC(C)(C)OC2	i	-1%	u	-8%	i	1%
CCN(CC)C(=O)OCc1c(-c2ccccc2)ncc2ccccc12	i	13%	-3%	2%	i	-1%
CC(OC(=O)CSc1ccc([N+](=O)[O-])cc1)C(=O)NCc1ccco1 (stereo not given)	i	19%	-1%	0%	i	2%
Nc1ncnc2oc(-c3ccoc3)c(-c3ccco3)c12	x	x	4%	u	x	x
Cc1ccc(S(=O)(=O)N(C(=O)c2ccncc2)c2ccc(OC(=O)c3ccncc3)cc2)c(C)c1	i	7.1µM*	1%	u	x	0%
O=C(/C=C/c1ccco1)NC(=S)Nc1ccccc1N1CCCC1	u	22µM*	-2%	0%	u	-7%
COc1ccccc1NC(=O)N(CCN1CCCC1)Cc1cc2cc(C)ccc2[nH]c1=O	i	-19%	-8%	1%	i	x
Nc1c(Cl)ncnc1N/N=C/c1ccc2ccccc2n1	i	u	-1%	6.3µM*	i	-1%
C[C@H]1CN([C@@H](C)CO)C(=O)CCCn2cc(nn2)CO[C@@H]1CN(C)S(=O)(=O)c1ccc2ccccc2c1	i	12%	1%	3.5µM*	i	x
CC1Cc2ccccc2N1C(=S)NC(=O)c1ccco1 (stereo not given)	i	u	x	-11%	i	0%
Cc1nnc(SCc2ccccc2Cl)c2cc3occc3n12	i	35µM*	-5%	x	u	x
CCCCN(CC)C(=O)c1cc2c(=O)n3cccc(C)c3nc2s1	i	35µM*	5%	-2%	i	-2%
O=C(O)CN1C(=O)/C(=C/C=C/c2ccccc2)SC1=S	i	12%	2%	12%	i	0%
CNc1ccc(C=O)cc1I	x	x	-6%	2%	x	x
C#CCOCCOCCOCCNc1nc(N2CCN(C(=O)CCCCCCCCCCNC(=O)[C@H]([C@@H](C)CC)n3cc(CCCCCN)nn3)CC2)nc(N2CCN(C(=O)CCCCCCCCCCNC(=O)[C@H](CCCCN)n3cc(CCCC(=O)O)nn3)CC2)n1	i	26%	-21%	-41%	u	3%
CCOc1ccc(C(=O)Nc2cc(-c3nc4ccccc4[nH]3)ccc2C)cc1[N+](=O)[O-]	i	-3%	-2%	-16%	u	1%
O=C1CCCN1CCC(=O)N1CCCC(Nc2ccc(F)cc2)C1 (stereo not given)	i	-12%	28µM*	4%	x	-3%
Cc1cc(OCc2cc(C(=O)N(C)Cc3nonc3C)no2)cc(C)c1Cl	14µM*	u	-2%	17%	i	3%
CCOC(=O)c1sc2nc(CC(=O)OC)nc(NCc3ccco3)c2c1C	i	20%	28µM*	4%	x	-9%
Nc1ccc2nc(SCc3ccccc3F)sc2c1	i	13µM*	x	29%	i	2%
Cc1occc1-c1nnc(SCC(=O)Nc2ccncc2)n1-c1ccccc1	x	x	x	x	i	x
Cc1cc(N2CCCCC2)n2nc(C)c(-c3ccccc3)c2n1	i	7%	-18%	-9%	i	-2%
COc1cc(OC)c(C(=O)O/N=C(\N)c2ccc(C)cc2)cc1OC	i	11µM*	x	-18%	i	4%
CCN1C(=O)/C(=C/c2nc3ccccc3c(=O)n2-c2ccccc2)c2ccccc21	i	-22%	2%	-7%	u	-3%
CCN(CC)CCN1CCn2c3c(c4cc(C)ccc42)CCCC31 (stereo not given)	i	-21%	-7%	-1%	i	-5%
O=C(c1cnn(C(=O)c2ccco2)c1)c1cc(F)ccc1O	i	28µM*	26%	-11%	i	0%
Cc1cccc2sc(N(Cc3cccnc3)C(=O)C3CCCCC3)nc12	i	3.5µM*	1%	x	i	x
c1ccc(CN2CCN(c3nc(N4CCOCC4)c4ccccc4n3)CC2)cc1	i	11%	-26%	3%	i	x

Screening data (PubChem BioAssay)
